From PubChem BioAssay
An excerpt weighted towards active compounds, which were near 1.6% of everything screened.
m5-HT2A agonist: agonists of mouse serotonin 5-HT2A receptor (HTR2A) | CHO-K1 mHTR2A beta-arrestin complementation, luminescence; percent of 30 µM serotonin response | AID 624169 | activation, % at 7.6 µM | 360,000 compounds, 0.66% hits | P35363;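 active means activation above a run cutoff, the mean activation of all tested compounds plus 3 SD, cut at about 14% in these data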;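 further: 0% = plate median of compound wells and 100% = 30 µM serotonin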
HTR5A inv ag: HTR5A inverse agonism, opioid heterodimer counter-screen; P47898; HTR5A cell line, luminescence; inhibition, % at 9.3 µM; 340,000 compounds, 0.083% hits; in the data active means inhibition mostly above about 23%, no sharp cut-off; inactive means mostly below about 18%;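 further: 0% = cells with DMSO and 100% = no-cell wells with DMSO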
Target sequence (P47898 whole entry, looked up): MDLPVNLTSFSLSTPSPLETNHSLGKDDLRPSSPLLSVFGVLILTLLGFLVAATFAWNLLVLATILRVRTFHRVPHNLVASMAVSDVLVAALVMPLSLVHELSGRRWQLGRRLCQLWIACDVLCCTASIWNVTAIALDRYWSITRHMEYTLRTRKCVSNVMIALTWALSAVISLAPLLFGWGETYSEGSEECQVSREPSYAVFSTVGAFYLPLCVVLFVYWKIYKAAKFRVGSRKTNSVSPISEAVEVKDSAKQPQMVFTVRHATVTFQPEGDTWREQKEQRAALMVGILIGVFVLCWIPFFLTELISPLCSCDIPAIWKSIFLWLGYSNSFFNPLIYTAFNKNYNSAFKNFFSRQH
MOR-DOR ag: agonists of human mu-delta opioid receptor heterodimerization; P35372+P41143; cells, OPRM1-OPRD1 heterodimerization, luminescence; activation, % at 9.3 µM; 340,000 compounds, 0.3% hits; in the data active means activation above about 18%;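 further: 0% = vehicle-treated cells and 100% = reference agonist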
MOR-DOR inv ag: mu-delta opioid heterodimer inverse agonism; inhibition, % at 9.3 µM; AID 504357; cell-based MOR-DOR heterodimer luminescence; 340,000 compounds, 0.21% hits; in the data active means inhibition above about 22%, passing the limit was not always enough;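 further: 0% = cells with DMSO and 100% = wells without cells with DMSO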
HTR5A ag ctr: activates human HTR5A in OPRM1-OPRD1 agonist counter-screen; P47898; HTR5A agonist assay, luminescence, cell-based; activation, % at 9.3 µM; AID 504692; 340,000 compounds, 0.61% hits; in the data active means activation mostly above about 9.5%, no sharp cut-off; inactive means mostly below about 7.6%;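 further: 0% = cells with vehicle only and 100% = reference agonist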
Numbers without * were called inactive; · = not tested or not shown.

SMILES	m5-HT2A agonist	HTR5A inv ag	MOR-DOR ag	MOR-DOR inv ag	HTR5A ag ctr
c1ccc2c(c1)NC1(CCCCCC1)n1c-2nc2ccccc21	7.3	5.0	-2.9	14.6	7.3
CCCCS(=O)(=O)/C=C\C=C/S(=O)(=O)CCCC	-4.5	-6.5	-7.4	37.0*	2.5
O=C(C[C@@H]1CC[C@H](NS(=O)(=O)c2ccccc2F)[C@@H](CO)O1)NCCCN1CCOCC1	-2.5	·	·	·	·
COc1ccc(C2CC(O)(c3ccccc3)Oc3c(C)ccc(C)c32)cc1 (stereo not drawn)	0.1	-16.1	6.7	-37.5	17.0
CC[C@]1(C(=O)OC)[C@H]2C(=O)N(Cc3ccccc3)C(=O)[C@H]2[C@H]2CN=C(SCC3CC3)N21	0.6	-18.1	-1.8	8.6	5.3*
CC1(Oc2ccc(Cl)cc2)CCN(Cc2ccc(-c3ccccn3)cc2)C1 (stereo not drawn)	12.0	·	·	·	·
CC(C)(C)CC(=O)N1CCC(c2nc3c(nnn3Cc3c(F)cccc3Cl)c(=O)[nH]2)CC1	1.2	27.5	-1.3	8.1	10.7*
COc1cc(NC(=O)N2CCc3nc(NCc4cccc(Oc5ccccc5)c4)ncc3C2)cc(OC)c1OC	-3.1	·	·	·	·
Cc1cnc(-c2nc3ccccc3n2C(C(=O)Nc2c(C)cccc2C)C2CC2)cn1 (stereo not drawn)	3.7	·	·	·	·
C=CCOc1ccc(/C=N/NC(=O)c2c(C)nc3ccc(Cl)cn23)cc1	-7.8	-39.8	15.1	-70.2	10.8*
O=C(OCC(=O)c1ccc[nH]1)c1cncc(Br)c1	15.0*	-10.1	0.1	-0.3	3.7
CCN1C(=O)[C@H]2[C@@H](c3ccc(Cl)cc3)N3C(=O)CN(CC4CC4)C(=O)[C@@]3(C)[C@H]2C1=O	1.7	18.3	-2.0	11.2	-7.2
CCN1C(=O)[C@H]2[C@@H](c3ccc(C)cc3)N[C@]3(CCCN(Cc4ccc(OC)cc4)C3=O)[C@H]2C1=O	-3.9	·	·	·	·
CC(C)Cc1ccc(-c2ccc3nccn3c2)cc1	1.9	·	·	·	·
Cc1c(C(=O)NCCC2=CCCCC2)sc2ncnc(N3CCCCC3C)c12 (stereo not drawn)	-0.3	-43.8	-0.7	3.6	10.8*
CCOc1ccc(CCNC(=O)c2ccc(F)c(S(=O)(=O)N3CCOCC3)c2)cc1OCC	5.0	9.1	-1.2	6.3	11.2*
Nc1cc(=O)nc(SCC(=O)N(C2CCCCC2)C2CCCCC2)n1-c1ccccc1	-2.9	-12.2	3.1	-16.6	12.8*
COc1cccc(C(C)(O)c2nc(-c3cnc4ccccc4c3)cs2)c1 (stereo not drawn)	3.0	·	·	·	·
CCOC(=O)C1(C)CCCN(C(=O)c2c(-c3ccccc3)noc2C)C1 (stereo not drawn)	2.0	·	·	·	·
O=C(/C=C/c1ccco1)OCC(=O)c1cccc([N+](=O)[O-])c1	-0.8	-3.2	-4.5	29.2*	1.1
CCOC(=O)c1c(NC(=O)CSc2ncn[nH]2)sc(C(C)=O)c1C	2.5	-12.8	-4.2	21.3	5.3
O=C(c1cc(F)ccc1F)N1CCC(N2CCC(C(=O)N3CCCC3)CC2)CC1	12.6	13.4	-2.3	12.1	-4.1
C[C@H](CO)N1C[C@H](C)[C@@H](CN(C)S(=O)(=O)c2ccc(F)cc2)Oc2ccc(NC(=O)c3ccncc3)cc2C1=O	7.1	4.2	-2.4	13.7	9.5*
COc1ccc(C(F)(F)F)cc1N/C=C/c1nnnn1-c1ccc2ccccc2c1	5.4	-40.6	0.8	-4.2	12.4*
COc1cccc(CNc2cccc3cccnc23)c1O	-1.0	6.3	6.2	-35.5	-0.8
SMILES	m5-HT2A agonist	HTR5A inv ag	MOR-DOR ag	MOR-DOR inv ag	HTR5A ag ctr
CCCCCCOC(=O)c1ccc(OC(=O)c2cccnc2)cc1	22.2*	-23.6	0.2	-1.4	-0.1
OC[C@@H]1CN(Cc2ccc(Cl)cc2)C[C@H](n2cnc3c(N4CCN(c5ccccc5)CC4)ncnc32)O1	-5.2	·	·	·	·
COc1ccccc1S(=O)(=O)N(C)C[C@@H]1OCc2cnnn2CCCC(=O)N([C@H](C)CO)C[C@@H]1C	-2.5	·	·	·	·
Cc1ccc(Cl)cc1N1CCN(C(=O)c2noc(C)c2[N+](=O)[O-])CC1	2.9	-37.4	14.9	-74.8	10.0*
CC1CCCN(CCCNC(=O)c2cc3c(s2)-c2ccccc2OC3)C1 (stereo not drawn)	-7.6	-42.7	2.0	-10.2	11.4*
COc1cc(N2CCC(O)CC2)ccc1Nc1nnc(Cl)c(Nc2ccccc2S(C)(=O)=O)n1	-1.3	25.9*	-1.1	6.3	-8.8
COc1ccccc1C(c1nnnn1C(C)(C)C)N1CCCc2ccccc21 (stereo not drawn)	3.4	-26.4	0.9	-5.5	12.7*
CCCCCCN1C[C@@H](n2cc(-c3ccc(F)cc3)nn2)[C@H](O)C[C@@H]1c1ccc(Cl)cc1	0.1	·	·	·	·
O=C(NCCc1c[nH]c2ccccc12)/C(=C\c1cccnc1)NC(=O)c1ccco1	-3.1	-11.7	-2.0	10.3	4.7
CCCn1c(SC(C(=O)Nc2cccc(OC)c2)c2ccccc2)nc2ccccc2c1=O (stereo not drawn)	6.1	-43.7	-0.1	0.6	12.6*
O=C(COC(=O)Cc1ccccc1F)NC(=O)NC1CCCC1	-7.2	-14.5	-3.3	12.8	11.7*
COc1ccc(N2CCN(Cc3nc(N)nc(Nc4ccccc4OC)n3)CC2)cc1	2.0	-1.2	-0.1	0.4	-2.6
CCOc1ccc2oc(C(=O)Nc3ccc4c(c3)OCO4)c(C)c2c1	-11.9	-1.4	1.1	-6.4	0.6
CC(C)(C)c1n[nH]c(=S)n(/N=C/c2cccs2)c1=O	-1.0	4.8	0.1	-0.7	2.8
O=C(c1cc(-c2ccncc2)nc2ccc(Cl)cc12)N1CCN(C(=O)C2CCCO2)CC1 (stereo not drawn)	5.6	9.3	-2.3	9.8	1.1
Cc1[nH]n2c(=O)c3c(nc2c1-c1ccc(Cl)cc1)CCC3	0.8	-55.7	-1.3	7.1	19.8*
COc1ccc(/C(N)=N/OC(=O)c2c(-c3ccccc3Cl)noc2C)cc1OC	-4.9	-29.0	12.2	-67.2	12.2*
O=C(CN1CCN(CCC(=O)Nc2ccccc2F)CC1)Nc1ccc(Cl)cc1	-2.1	-28.8	-1.9	9.6	13.1*
O=S(=O)(c1cnc(Cl)c(Cl)c1)N1CCCc2ccccc21	0.1	-9.2	6.6	-33.3	3.9
Cc1ccc2c(c1)c1nnc(SCC(=O)Nc3ccc(N(C)C)cc3)nc1n2CC(=O)O	-1.8	-48.3	0.3	-1.6	13.0*
CC1CC(C)CN(C(=O)CSc2nc(Cc3cccs3)nc3ccccc23)C1 (stereo not drawn)	-1.1	-12.3	-0.2	1.0	12.0*
Cc1ccc(P(=O)(CSC(=N)N)c2ccc(C)cc2)cc1	3.1	-5.6	-3.7	18.6	6.6
CC(=O)c1ccc(NC(=O)N2CCCC(C(=O)c3ccc4c(c3)OCO4)C2)cc1 (stereo not drawn)	1.1	-29.3	1.5	-10.9	11.0*
O=C(CSc1nc2ccc(NC(=O)CSc3nnnn3Cc3ccccc3)cc2s1)Nc1ccccc1	-7.1	-32.4	4.0	-23.3	14.2*
COc1ccc(CC(=O)N/N=C/c2sccc2C)cc1	-5.0	-7.1	-2.7	13.7	1.9
CC1CCN(CCCNC(=O)c2cc3c(s2)-c2ccccc2OC3)CC1	-6.4	-5.0	1.4	-7.3	1.4
